Compounds with a hit are over-represented: about 8% of the library has one in this group of screens.
Coupling enz: inhibits coupling enzyme system, counter-screen for aldolase hits. coupling enzyme system counterscreen, AmpLite Red fluorescence. activity change, negative = inhibition, % at 58.2 µM, hits read low. actives 0.67% (n = 290,000). AID 2472; in the data active = activity change below about -30%
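First, compound is pin-transferred into glyceraldehyde-3-phosphate coupling-enzyme reagent at 57.5 uM final and held 10 min at RT. Next, substrate, coupling system and AmpLite Red are added. After 20 min RT, fluorescence (525/598 nm) is read.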
ELG1 repair inh: ELG1-dependent DNA repair inhibition. HEK293T ELG1-luciferase reporter, luminescence, 16 h; DNA damage induced by 5-fluorouridine. Potency, µM (top dose mostly 46.1 µM), usual class: inhibitors. actives 2.3% (n = 330,000). AID 504467; note: nearly all actives have a fitted effect of over 55% in size
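Luminescence from the luciferase reporter, measured 30 min after ONE-Glo reagent at room temperature, was the read-out. Beforehand, 2,000 cells per well were exposed for 16 hr at 37 °C to 5-fluorouridine together with compound or vehicle.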
Gal4-VP16 FLuc: inhibits Gal4-VP16 luciferase reporter, ROR gamma counter-screen; Drosophila S2 Gal4-VP16 UAS-luciferase, luminescence, 20 h; Potency, µM (series often up to 53.6 µM), most hits filed as inhibitors; actives 3.5% (n = 310,000);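 note: Gal4-VP16 expression switched on by copper sulfate through the metallothionein promoter; nearly all actives have a fitted effect of over 50% in size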
TSHR antag: blocks TSH signaling through the human TSH receptor; P16473; TSHR-expressing cells, TSH-stimulated cAMP HTRF, 2 h; active compounds read low; activity change, negative = inhibition, % at 11.5 µM; actives 0.2% (n = 330,000);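 active = activity change below a set negative limit, meaning inhibition stronger than a set level, cut at about -70% in these data; inconclusive = activity change between two set negative limits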
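Inhibition of cAMP made by TSHR-expressing cells under TSH stimulation (4nM final, EC80; 2 h, 37 deg C) is quantified with a one-step lysis HTRF kit, anti-cAMP cryptate versus cAMP-d2.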
RORg inh: blocks mouse ROR gamma transcriptional activity | actives 5.4% (n = 310,000) | AID 2551 | P51450 | Potency, µM (top dose mostly 53.6 µM), actives largely listed as inhibitors | Drosophila S2 Gal4-RORgamma UAS-luciferase reporter, 20 h; note: nearly all actives have a fitted effect of over 60% in size
Target sequence (P51450 whole entry, looked up, the tested form may be a part): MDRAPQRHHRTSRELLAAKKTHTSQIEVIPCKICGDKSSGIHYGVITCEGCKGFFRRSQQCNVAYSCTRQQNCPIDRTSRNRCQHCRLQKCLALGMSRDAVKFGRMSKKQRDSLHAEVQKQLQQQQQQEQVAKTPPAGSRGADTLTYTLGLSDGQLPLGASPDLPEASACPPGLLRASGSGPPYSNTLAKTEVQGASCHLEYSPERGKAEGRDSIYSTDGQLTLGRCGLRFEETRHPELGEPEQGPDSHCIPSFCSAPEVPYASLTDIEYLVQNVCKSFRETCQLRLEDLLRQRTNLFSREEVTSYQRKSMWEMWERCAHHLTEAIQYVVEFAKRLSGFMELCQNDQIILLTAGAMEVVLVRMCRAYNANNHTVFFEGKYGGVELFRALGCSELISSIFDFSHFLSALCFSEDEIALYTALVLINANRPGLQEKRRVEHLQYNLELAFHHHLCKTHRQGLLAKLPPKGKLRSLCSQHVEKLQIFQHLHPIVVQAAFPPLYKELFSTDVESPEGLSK
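Luciferase reporter read in Schneider cells carrying Gal4-RORγ (mouse) and UAS-Photinus luciferase; cells given compound 1 h before 700 uM copper sulfate induction, then incubated 20 h at ambient temperature.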
Of the large screens only hits and unclear results are named; the others gave an inactive call. Unless noted, calls come from the whole dose curve; as a rule, active = well fitted curve in the direction sought with a large enough effect; inconclusive = small, poorly fitted or top-dose-only effect, or another doubt; inactive = no such curve, though single readings can be large; an effect the other way counts as inactive or inconclusive.

COc1cccc2c1C(CO)N1C(C#N)C3CC(C(=O)O)C(C1C2)N3C (stereo not drawn)	ELG1 repair inh 0.33µM, Gal4-VP16 FLuc 10µM, RORg inh 7.1µM
O=C(/C=C/c1ccco1)NC(=S)Nc1ccccn1	ELG1 repair inh inconclusive, Gal4-VP16 FLuc inconclusive, RORg inh 10µM
Cc1cc(C)c(NC(=S)NCC2CCN(C(C)c3ccccc3)C2)c(C)c1 (stereo not drawn)	Coupling enz -49, Gal4-VP16 FLuc inconclusive, RORg inh 7.9µM
N/C(Cc1ccc(Cl)cc1Cl)=N\OC(=O)c1cccs1	Gal4-VP16 FLuc inconclusive, RORg inh 13µM
O=C(c1ccccc1)c1ccc2nc(-c3ccco3)c(-c3ccco3)nc2c1	ELG1 repair inh inconclusive, Gal4-VP16 FLuc inconclusive
COc1ccc(/C=C/C(=O)C2CC2)cc1COc1cccc(C)c1C	ELG1 repair inh inconclusive
CCOC(=O)N1CCN(C(=O)c2ccc3c(=O)n(Cc4ccc(Cl)cc4)c(=S)[nH]c3c2)CC1	ELG1 repair inh 8.2µM, Gal4-VP16 FLuc inconclusive, RORg inh 5.6µM
C[C@H](NC(=O)c1[nH]cnc1C(=O)Nc1ccccc1)c1ccccc1	ELG1 repair inh inconclusive (no result: Coupling enz, Gal4-VP16 FLuc, RORg inh)
COc1cc(CCC(=O)Nc2cccc(S(=O)(=O)N(C)C)c2)cc(OC)c1OC	ELG1 repair inh inconclusive
C/C(=N\NC(=S)NC1CCCCC1)c1ccc(OC(F)F)cc1OC(F)F	Gal4-VP16 FLuc inconclusive, RORg inh inconclusive
CCOC(=O)c1ccc(NC(=O)c2nc[nH]c2C(=O)N[C@@H](CC(C)C)C(=O)OC(C)(C)C)cc1	Gal4-VP16 FLuc 6.3µM, RORg inh 2.5µM
Cc1ccccc1C(=O)NC1CCSC1=O (stereo not drawn)	RORg inh inconclusive
CCOC(=O)C1CCN(C(=S)Nc2ccc(CC)cc2)CC1	ELG1 repair inh inconclusive, Gal4-VP16 FLuc inconclusive, RORg inh 11µM
COc1ncc2nc(-c3cc(F)cc(F)c3)c(=O)n(C)c2n1	none (no result: ELG1 repair inh, TSHR antag)
CCOc1ccc(/C=N/Nc2nc(C)cs2)c(O)c1	ELG1 repair inh inconclusive, Gal4-VP16 FLuc 2.2µM, RORg inh 1.4µM
COc1cc(/C=C/C(=O)c2ccc(C)cc2)ccc1OCC#N	ELG1 repair inh inconclusive, Gal4-VP16 FLuc inconclusive
CC1CN=C(c2cccn2Cc2ccc(F)cc2Cl)O1 (stereo not drawn)	Gal4-VP16 FLuc inconclusive, RORg inh 6.3µM
S=c1[nH]nc(C2CCCCC2)n1/N=C/c1cccc(Cl)c1Cl	Gal4-VP16 FLuc 5µM, RORg inh 3.5µM
COc1ccc(O)c(-c2cc(-c3cccs3)[nH]n2)c1	ELG1 repair inh inconclusive, Gal4-VP16 FLuc inconclusive, RORg inh 3.98µM
CCOC(=O)CSCc1nc(-c2ccc(Cl)cc2)oc1C	Gal4-VP16 FLuc inconclusive, RORg inh 10µM
CCn1c(-c2cc3ccccc3cc2O)n[nH]c1=S	Gal4-VP16 FLuc inconclusive, RORg inh 11.2µM
CC(C)C[C@@H](N)C(=O)O	none (no result: Coupling enz, ELG1 repair inh, TSHR antag)
COc1ccc(O)c(-c2[nH]ncc2C(=O)c2ccccc2)c1	ELG1 repair inh 23µM
CCCN(C(=O)c1cc(S(=O)(=O)N2CCCCCC2)ccc1OC)C1CCS(=O)(=O)C1 (stereo not drawn)	none (no result: Coupling enz, Gal4-VP16 FLuc, RORg inh)
COc1ccc(NC(=O)CSc2nnnn2C2CC3C=CC2C3)cc1 (stereo not drawn)	ELG1 repair inh inconclusive (no result: Coupling enz)
COc1cccc(CNc2cccc3cccnc23)c1O	Coupling enz -56.7, ELG1 repair inh inconclusive (no result: Gal4-VP16 FLuc)
Cc1ccc(S(=O)(=O)NCc2ccccc2)cc1C(=O)NC(C)c1ccc(S(N)(=O)=O)cc1 (stereo not drawn)	none (no result: Coupling enz, Gal4-VP16 FLuc, RORg inh)
COc1ccccc1/C=C/C(=O)NC(=S)Nc1ccc(S(=O)(=O)N(C)c2ccccc2)cc1	RORg inh 13µM
COc1ccc(C(=O)N2CCN(c3ccc([N+](=O)[O-])c(NCCc4ccc(OC)c(OC)c4)c3)CC2)cc1	ELG1 repair inh inconclusive, Gal4-VP16 FLuc 4µM, TSHR antag inconclusive, RORg inh inconclusive
COc1ccccc1-c1cc(-c2cc(Cl)ccc2O)n[nH]1	ELG1 repair inh inconclusive
CC(=O)Nc1ccc(SCC(CC(C)C)N2CCN(C)CCC2=O)cc1 (stereo not drawn)	none (no result: ELG1 repair inh, TSHR antag)
O=C(CSc1nc2[nH]ncc2c(=O)[nH]1)Nc1ccc(Cl)cc1	none (no result: Coupling enz, Gal4-VP16 FLuc, RORg inh)
c1ccc(-c2nc(-c3cccs3)[nH]c2-c2ccccc2)cc1	ELG1 repair inh inconclusive, RORg inh 10µM
O=C(O)c1cc2ccccc2c(N=Nc2cccnc2)c1O	RORg inh inconclusive
COc1ccc(CN2C(=S)NC(C)(C)CC2(C)O)cc1 (stereo not drawn)	Gal4-VP16 FLuc inconclusive, RORg inh 13µM
CCNC(=S)NNC(=O)c1cc(C2CC2)nc2ccccc12	Gal4-VP16 FLuc inconclusive, RORg inh 0.71µM
Cc1cc(NC(=S)Nc2ccc(C)c(Cl)c2)n[nH]1	ELG1 repair inh inconclusive, Gal4-VP16 FLuc 1µM, RORg inh 0.355µM
COc1ccc2cc(CCNC(=O)c3cccc([N+](=O)[O-])c3)c(=O)[nH]c2c1	ELG1 repair inh inconclusive
COc1ccc(N(C(=O)c2cccnc2)S(=O)(=O)c2cc(OC)ccc2OC)cc1	none (no result: Coupling enz)
COc1ccc(CCNC(=O)C/C(C)=N/NC(=O)c2ccc(Cl)cc2Cl)cc1OC	none
O=C1/C(=C/N(C(=O)c2ccco2)c2ccc(Br)cc2)Sc2ccccc21	ELG1 repair inh inconclusive, Gal4-VP16 FLuc 13µM, RORg inh 35µM
CCOc1cccc(CNc2ccc(O)cc2)c1OCc1ccccc1Cl	ELG1 repair inh 18µM
COC(=O)c1cc(=O)n(CCc2ccc(OC)c(OC)c2)c(=Nc2ccc(F)c(Cl)c2)s1	ELG1 repair inh 15µM, Gal4-VP16 FLuc inconclusive, RORg inh 18µM
COc1ccccc1N1CCN(C(=O)CSc2nnc3n2C(C)(C)Cc2ccccc2-3)CC1	ELG1 repair inh 9.2µM
COc1cc2c3nnc(-c4ccc(F)cc4)c-3cn(Cc3ccc(C)cc3)c2cc1OC	Gal4-VP16 FLuc 4µM, RORg inh 5µM
Cc1ccc(-c2nnc(-c3ccccc3)o2)cc1	ELG1 repair inh inconclusive, Gal4-VP16 FLuc 10µM, RORg inh inconclusive
COc1ccc(C(=O)Nc2nnc(C3=COCCO3)o2)cc1	Gal4-VP16 FLuc 2µM, RORg inh 2.24µM (no result: Coupling enz)
C=CCOc1c(CNc2nccs2)cccc1OCC	Gal4-VP16 FLuc inconclusive, RORg inh 11µM
Cc1nc(C(=O)O)cc2c1[nH]c1ccccc12	none (no result: Coupling enz, Gal4-VP16 FLuc, RORg inh)
Cc1ccccc1-c1cc(-n2ccnc2)ncn1	none (no result: ELG1 repair inh, TSHR antag)
COc1cc(SC)ccc1C(=O)N1CCN(c2ccc(O)cc2)CC1	ELG1 repair inh 21µM
COc1cccc([C@@H]2Oc3ccc(Br)cc3C[C@H]2OC(=O)Nc2ccc(OC(F)F)cc2)c1	none (no result: ELG1 repair inh, TSHR antag)
COCC(=O)N1CCc2nc(-c3ccccc3)c3c(c2C1)CO[C@@H](C)C3	none (no result: ELG1 repair inh, Gal4-VP16 FLuc, TSHR antag, RORg inh)
CCCC[C@@H]1CNCCN1CC1(c2ccccc2)CC1	none (no result: Coupling enz, Gal4-VP16 FLuc, RORg inh)

Assay outcomes from PubChem BioAssay.
